Screening data from PubChem BioAssay.
GRP78 ERSR act = qHTS for Inducers of the Endoplasmic Reticulum Stress Response (ERSR) in Human Glioma: qHTS | U87-MG GRP78 promoter luciferase reporter, 16 h | Potency, µM, for inactives: at the highest dose activation, usual class: activators | 420,000 compounds, 0.02% hits; further: potency means the concentration at half of the fitted maximal effect; series mostly up to about 76 µM; % of control where 0% means no effect; nearly all actives have a fitted effect of over 35% in size
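Stably transfected U87-MG glioma cells carrying a GRP78-based luciferase sensor; 16 h compound incubation. Luminescence end-point read 10 min after Bright-Glo addition at room temperature.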
DRD3 antagonist = qHTS of D3 Dopamine Receptor Antagonist: qHTS; max response, negative = inhibition, %; D3R cells, DiscoveRx beta-arrestin luminescence, antagonist mode; active compounds read low; D(3) dopamine receptor (Homo sapiens), P35462; 360,000 compounds, 2.5% hits; AID 652054, 2013; in the data active means max response below about -50%; inconclusive means no clear call, values can overlap the other calls; further: on the % scale 0 is the no-effect control and ±100 the full control effect
Target sequence (P35462 whole entry, looked up): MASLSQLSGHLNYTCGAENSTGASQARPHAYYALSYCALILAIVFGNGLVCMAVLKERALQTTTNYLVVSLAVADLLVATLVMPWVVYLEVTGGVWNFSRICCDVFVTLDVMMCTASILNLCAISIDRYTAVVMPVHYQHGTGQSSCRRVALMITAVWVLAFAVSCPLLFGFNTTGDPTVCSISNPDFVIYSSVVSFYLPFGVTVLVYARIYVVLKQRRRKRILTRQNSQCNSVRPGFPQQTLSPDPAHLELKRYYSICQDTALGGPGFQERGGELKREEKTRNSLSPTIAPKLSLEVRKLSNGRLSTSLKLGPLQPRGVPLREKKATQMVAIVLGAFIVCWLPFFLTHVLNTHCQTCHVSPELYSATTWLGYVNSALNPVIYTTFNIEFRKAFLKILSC
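Cells plated overnight at 1500 cells/well, then exposed to library compounds with dopamine controls for 90 minutes at 37 degrees C. DiscoveRx reagent added for 30–60 minutes at room temperature; luminescence read, quantitative HTS format.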
DRD3 agonist = qHTS of D3 Dopamine Receptor Agonist: qHTS; D3R DiscoveRx beta-arrestin cells, luminescence, 90 min; max activation, %; 410,000 compounds, 0.58% hits; AID 652048, 2013; in the data active means max activation above about 30%; further: 0% is about no effect
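Agonist-mode cell screen: cells plated at 1500/well and incubated overnight at 37 °C, then exposed to library compounds for 90 min at 37 °C. Detection reagent was added for 30–60 min at room temperature, and luminescence was read.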
Nrf2 ARE act = qHTS of Nrf2 Activators; AREc32 ARE-luciferase reporter (MCF7-derived line), luminescence, 24 h; Potency, µM (doses to about 46.1 µM), inactives show top-dose activation, most hits filed as activators; 410,000 compounds, 0.31% hits; further: potency means the concentration at half of the fitted maximal effect; % of control where 0% means no effect; nearly all actives have a fitted effect of over 65% in size
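AREc32 cells carrying an ARE-driven firefly luciferase reporter were seeded at 1000 cells/well in OPTI-MEM with 5% FBS, then exposed to compound for 24 hr at 37 deg C. Luminescence was read with Steady-Glo after 30 min at RT.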
* = called active by the depositor; ? = inconclusive; / = no result shown. Rows were chosen to be rich in hits. Some 3% of all compounds tested hit in one or more screens of this group. Unless noted, the call rests on the fitted dose curve; in most records, active means well fitted curve in the direction sought with a large enough effect; inconclusive means small, poorly fitted or top-dose-only effect, or another doubt; inactive means no such curve, though single readings can be large; an effect the other way counts as inactive or inconclusive.

SMILES | GRP78 ERSR act | DRD3 antagonist | DRD3 agonist | Nrf2 ARE act
O=C(c1ccccc1)N1CCN(CC(O)COC2CCCCC2)CC1 (centres undefined) | -3% | ? | -7 | 0%
CCN1CCC(N2CCN(c3ccc(F)cc3)CC2)CC1 | -5% | 11 | 2 | 0%
CCCCCCCCCCCCCCCCCC(=O)OCCO | -4% | / | -10 | /
O=C1CCCCc2cc(O)c(O)cc21 | 2% | -2 | 52* | 3%
CC(C)c1ccc(CN2CCC(C)(Oc3ccc(Cl)cc3)C2)cc1 (centres undefined) | -2% | -2 | -10 | 0%
CCn1c(Cl)c(C=O)s/c1=N\S(=O)(=O)c1ccccc1 | -18% | -122* | -24 | -2%
CN(c1ccc(Cl)cc1)S(=O)(=O)c1nnc(NC(=O)c2ccco2)s1 | -3% | -72* | -1 | 4%
Cn1c(-c2ccccc2)cc2onc(-c3ccccc3)c2c1=O | -9% | -69* | 0 | -1%
CC(=O)Oc1ccc(Cl)cc1/C=C/c1ccc2ccccc2n1 | -7% | 21 | -9 | ?
COc1ccc(OC2C(=O)N(Cc3ccc4c(c3)OCO4)C2c2sccc2C)cc1 (centres undefined) | 4% | 39 | 34* | 3%
CC1CN(c2ncnc3c2c(-c2ccccc2)cn3-c2ccc(F)cc2)CC(C)O1 (centres undefined) | -5% | -92* | -35 | 3%
Cc1ccc(-c2cn3c(n2)sc2cc(C(=O)NCCCc4ccccc4)ccc23)c(C)c1 | -1% | / | -1 | 0%
c1csc(CNc2nc(CN3CCCC(c4nc5ccccc5o4)C3)nc3ccccc23)c1 (centres undefined) | -4% | / | / | /
CC1(C)CC(=O)C2=C(C1)Oc1nc3ccccc3cc1C2C(C#N)C#N (centres undefined) | -14% | ? | -10 | 7.1µM*
CCOc1cccc(C(=O)N(Cc2ccc(F)cc2)C2CCS(=O)(=O)C2)c1 (centres undefined) | 0% | 22 | 38* | 0%
Cn1[nH]c(C(F)(F)F)c(C=Nc2ccc(Cl)cc2)c1=O | -3% | -63* | -4 | 0%
CCOCCN1CCN(c2c(CC)c(C)nc3cc(-c4cc(OC)cc(OC)c4)nn23)CC1 | -7% | 16 | 1 | 7%
Fc1cccc(CN2CCN3CCCC3C2C2CCCCC2)c1 (centres undefined) | -5% | ? | -26 | 1%
O=[N+]([O-])c1cc2c(cc1CN1CCN(c3ccccc3F)CC1)OCO2 | -4% | -52* | -26 | 1%
CC(=O)C1=C(C)OC(N)=C(C#N)C1c1cccc([N+](=O)[O-])c1 (centres undefined) | -3% | -5 | -4 | 4%
CCOC(=O)c1c(/N=C/c2cc(OC)cc([N+](=O)[O-])c2O)sc(C)c1C | -3% | -71* | -16 | 2%
CC1=C(/C=C/C(C)=C\C=C\C(C)=C\C=C\C=C(C)\C=C\C=C(C)\C=C\C2=C(C)C[C@@H](O)CC2(C)C)C(C)(C)C[C@H](O)C1 | -10% | / | / | /
Cc1ccc(C23CC4CC(CC(C(=O)N5CCN(C)CC5)(C4)C2)C3)cc1 | 0% | -55* | -20 | 0%
COc1cccc(-c2cc3c(c(OC)c2)OCCN(S(=O)(=O)c2ccccc2OC(F)(F)F)C3)n1 | -2% | / | / | /
CCN(C(=O)C(=O)c1c(C)[nH]c2ccccc12)c1ccccc1 | -2% | / | / | /
SMILES | GRP78 ERSR act | DRD3 antagonist | DRD3 agonist | Nrf2 ARE act
COc1ccccc1CC(=O)N(CCC1=CCCCC1)c1c(N)n(Cc2ccccc2)c(=O)[nH]c1=O | -3% | -83* | -15 | 1%
COc1ccc(C(=O)N2CCC3(CC2)c2ccccc2[C@@H](NC(=O)c2ccccn2)[C@@H]3OC)c(O)c1 | -5% | / | / | /
COc1ccc(-n2cc(CNCCc3nc(C)cc(C)n3)c(-c3ccccc3Cl)n2)cc1 | -1% | -85* | -25 | 8%
CCN(CC)c1ccc(NC(=O)c2ccc(Br)o2)c(C)c1 | 3% | -73* | 2 | 0%
O=C(O)c1cc2cccc(S(=O)(=O)N3CCCCC3)c2cc1O | -4% | 9 | 30* | 0%
CC(C)Oc1ccccc1OCCN(C)C | -4% | -17 | -9 | 0%
Fc1cccc(C2NN=C(c3ccccc3)S2)c1 (centres undefined) | 1% | 2 | -4 | 3.5µM*
CC(=O)O[C@H]1C[C@@H]2CC[C@@H]3[C@H](CC[C@]4(C)[C@H](OC(C)=O)[C@@H](N5CC[N+](C)(C)CC5)C[C@@H]34)[C@@]2(C)C[C@@H]1N1CC[N+](C)(C)CC1 | -4% | / | / | /
OCC1CCCN(c2nc3cc4c(cc3cc2CNCc2cccc(C(F)(F)F)c2)OCO4)C1 (centres undefined) | -2% | / | / | /
O=C(CCN1CCOCC1)Nc1ccc(Cl)cc1 | -2% | -17 | -1 | 0%
N=c1c(C(=O)NCc2ccco2)cc2c(=O)n3ccccc3nc2n1Cc1ccccc1 | -3% | -51* | -10 | 7%
O=C1CCC[C@@H]2C[C@@]3(C[C@@H]4CCN1[C@H]24)Nc1cc(Cl)ccc1NC3=NC1CCCCC1 | 0% | -78* | -40 | 5%
CCCCCCCC[n+]1cccc(C(=O)N(CC)CC)c1 | -1% | -11 | 0 | 0%
CC(C)(C)Cc1c(-c2ccc(Br)cc2)nc2ccc(Br)cn12 | 0% | 0 | -6 | 0%
Clc1ccc2c(SCC3CO3)c3ccccc3nc2c1 (centres undefined) | -12% | -91* | -30 | 16%
Cc1ccc(SC[C@H](c2ccccc2)N2CCN(CC(C)C)CCC2=O)cc1 | -1% | -89* | -68 | 5%
Cc1cc(C)n2nc(CNC(=O)c3cccc(Cl)c3)nc2n1 | -3% | / | -9 | -1%
CC(C)C(NS(C)(=O)=O)c1nnc2n1CCN(Cc1ccc(Cl)cc1)CC2 (centres undefined) | -4% | / | / | /
C#C[C@@]1(O)CC[C@@H]2[C@H]3CCC4=C/C(=N\O)CC[C@H]4[C@@H]3CC[C@]21CC | -2% | / | / | /
Cc1ccc(S(=O)(=O)NNC(=O)c2ccc(C(=O)N(c3ccccc3)c3ccccc3)cc2)cc1 | 0% | / | / | /
O=[N+]([O-])c1ccc(/C=N/n2c(-c3cccnc3)n[nH]c2=S)cc1 | -4% | -56* | -15 | 0%
OCC1(Cc2ccccc2)CCCN(Cc2ccc(-c3ccco3)cc2)C1 (centres undefined) | -4% | -90* | -20 | 8%
COc1ccc(CNS(=O)(=O)c2cc(Br)cc3c2N(C(C)=O)C(C)C3)cc1 (centres undefined) | -5% | -89* | 0 | 0%
COc1ccc(/C=C/C(=O)NC(=S)NNC(=O)c2cccs2)cc1OC | -1% | 1 | 5 | 0%
